Assay results published in PubChem BioAssay (Tox21).
Values joined by “and” are separate entries in the source; they are usually repeats but may differ in a detail not shown here. Equal entries are not always repeated. Records with an inconclusive call do not appear. A structure can be active in one record and inactive in another. Active and inactive are the calls of the source. Calls follow the shape of the dose curve; as a rule, active = well fitted curve in the direction sought with a large enough effect in the repeat runs; inconclusive = weak or mixed curves; inactive = no such curve, though single readings can be large; an effect the other way counts as inactive or inconclusive.

How the values were obtained:
[1] = target: Cytochrome P450 2C19 (Homo sapiens) (UniProt P33261); experiment: Cytochrome P450 Family 2 Subfamily C Member 19 (CYP2C19) small molecule antagonists: luciferase reporter qHTS assay (AID 1671197); also: nearly all actives have a fitted effect of over 65% in size; as to activity change, negative = inhibition: series mostly up to about 120 µM
In short: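 Relative luminescence units recorded 20 min after the detection reagent stopped a 1 h, 37C CYP2C19 reaction on proluciferin substrate, which was started by NADPH regeneration following 10 min room-temperature compound preincubation; ketoconazole positive control.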

[2] = target: Cytochrome P450 2C9 (Homo sapiens) (UniProt P11712); experiment: Cytochrome P450 Family 2 Subfamily C Member 9 (CYP2C9) small molecule antagonists: luciferase reporter qHTS assay (AID 1671198); also: nearly all actives have a fitted effect of over 50% in size; as to activity change, negative = inhibition: series mostly up to about 120 µM
In short: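 Enzyme-substrate mix preincubated with compound 10 min at room temperature; reaction started with NADPH regeneration solution, 1 h 37C. Luminescent luciferin product read after 20 min detection reagent.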

[3] = target: Voltage-gated inwardly rectifying potassium channel KCNH2 (Homo sapiens) (UniProt Q12809); experiment: Human Ether-a-go-go-Related Gene (hERG) channel small molecule antagonists: fluorescence cell-based qHTS assay (AID 1671200); also: nearly all actives have a fitted effect of over 50% in size;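 as to activity change, negative = inhibition: hERG-expressing U2OS cells given a thallium stimulus after FluxOR II dye loading; series mostly up to about 77 µM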
In short: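 Cell line hERG-U2OS; dye FluxOR II, 1 h RT dark; Tl+ stimulus; ex 480/em 540 nm, read each second for 2 min.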

[4] = target: Cytochrome P450 3A4 (Homo sapiens) (UniProt P08684); experiment: Cytochrome P450 Family 3 Subfamily A Member 4 (CYP3A4) small molecule antagonists: luciferase reporter qHTS assay (AID 1671201); also: nearly all actives have a fitted effect of over 50% in size; as to activity change, negative = inhibition: series mostly up to about 120 µM
In short: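 Room-temperature assay throughout: 10 min compound–enzyme/substrate preincubation, 1 h reaction after NADPH regeneration solution, 20 min detection. Luciferin formed from proluciferin substrate is quantified by luminescence.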

[5] = target: Cytochrome P450 1A2 (Homo sapiens) (UniProt P05177); experiment: Cytochrome P450 Family 1 Subfamily A Member 2 (CYP1A2) small molecule antagonists: luciferase reporter qHTS assay (AID 1671199); also: nearly all actives have a fitted effect of over 50% in size; as to activity change, negative = inhibition: series mostly up to about 120 µM
In short: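 Quantitative high-throughput format using the P450-Glo CYP1A2 system. Reaction initiated by NADPH regeneration solution, 1 h at room temperature, then stopped with detection reagent; luminescence measured 20 min later.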
% is scaled to controls: 0 for no effect and ±100 for the full control effect; potency is read from the fitted curve at half-maximal effect.

Sequence of Cytochrome P450 3A4 (Homo sapiens) (P08684 whole entry, looked up): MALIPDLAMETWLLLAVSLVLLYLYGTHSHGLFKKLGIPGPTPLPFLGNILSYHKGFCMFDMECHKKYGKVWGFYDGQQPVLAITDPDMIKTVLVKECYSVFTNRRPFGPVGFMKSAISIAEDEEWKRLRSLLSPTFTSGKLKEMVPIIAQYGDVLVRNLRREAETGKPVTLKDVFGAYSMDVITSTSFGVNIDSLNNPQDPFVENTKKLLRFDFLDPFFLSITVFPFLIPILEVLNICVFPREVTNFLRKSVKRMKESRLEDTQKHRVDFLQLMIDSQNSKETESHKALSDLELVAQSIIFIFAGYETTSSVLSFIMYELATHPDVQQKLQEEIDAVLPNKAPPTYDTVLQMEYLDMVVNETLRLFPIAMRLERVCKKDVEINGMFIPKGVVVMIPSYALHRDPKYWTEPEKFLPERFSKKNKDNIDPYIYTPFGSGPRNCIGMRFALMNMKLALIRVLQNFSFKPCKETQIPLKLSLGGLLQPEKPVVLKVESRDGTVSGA
Sequence of Voltage-gated inwardly rectifying potassium channel KCNH2 (Homo sapiens) (Q12809 whole entry, looked up): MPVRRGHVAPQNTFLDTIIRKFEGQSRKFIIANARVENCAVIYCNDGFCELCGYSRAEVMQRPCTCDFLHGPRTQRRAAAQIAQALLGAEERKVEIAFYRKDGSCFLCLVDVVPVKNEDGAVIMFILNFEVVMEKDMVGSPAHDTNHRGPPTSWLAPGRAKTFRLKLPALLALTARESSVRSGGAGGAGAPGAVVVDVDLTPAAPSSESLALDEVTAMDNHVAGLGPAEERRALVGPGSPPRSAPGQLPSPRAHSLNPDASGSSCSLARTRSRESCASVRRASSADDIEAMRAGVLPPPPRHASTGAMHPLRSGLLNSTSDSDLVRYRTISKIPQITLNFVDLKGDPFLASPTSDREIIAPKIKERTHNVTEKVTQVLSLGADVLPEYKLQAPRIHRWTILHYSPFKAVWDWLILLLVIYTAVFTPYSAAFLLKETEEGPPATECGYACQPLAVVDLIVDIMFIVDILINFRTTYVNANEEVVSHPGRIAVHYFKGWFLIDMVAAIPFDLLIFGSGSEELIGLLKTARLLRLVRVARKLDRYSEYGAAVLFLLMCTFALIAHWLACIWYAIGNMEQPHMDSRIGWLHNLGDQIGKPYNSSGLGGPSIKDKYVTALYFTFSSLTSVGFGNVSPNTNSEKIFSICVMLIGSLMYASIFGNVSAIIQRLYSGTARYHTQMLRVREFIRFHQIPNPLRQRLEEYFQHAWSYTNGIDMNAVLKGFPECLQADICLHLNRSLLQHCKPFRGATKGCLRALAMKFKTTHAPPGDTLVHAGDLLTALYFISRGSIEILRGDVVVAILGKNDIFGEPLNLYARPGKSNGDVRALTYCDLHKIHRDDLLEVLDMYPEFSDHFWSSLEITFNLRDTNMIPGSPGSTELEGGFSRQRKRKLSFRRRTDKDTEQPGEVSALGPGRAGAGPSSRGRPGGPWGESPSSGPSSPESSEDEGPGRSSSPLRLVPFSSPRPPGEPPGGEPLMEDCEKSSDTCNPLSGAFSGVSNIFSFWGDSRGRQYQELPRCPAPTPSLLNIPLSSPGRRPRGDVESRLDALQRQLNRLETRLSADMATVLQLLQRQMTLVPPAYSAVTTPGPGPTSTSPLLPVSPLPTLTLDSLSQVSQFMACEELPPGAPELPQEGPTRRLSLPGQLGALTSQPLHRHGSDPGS
Sequence of Cytochrome P450 2C19 (Homo sapiens) (P33261 whole entry, looked up): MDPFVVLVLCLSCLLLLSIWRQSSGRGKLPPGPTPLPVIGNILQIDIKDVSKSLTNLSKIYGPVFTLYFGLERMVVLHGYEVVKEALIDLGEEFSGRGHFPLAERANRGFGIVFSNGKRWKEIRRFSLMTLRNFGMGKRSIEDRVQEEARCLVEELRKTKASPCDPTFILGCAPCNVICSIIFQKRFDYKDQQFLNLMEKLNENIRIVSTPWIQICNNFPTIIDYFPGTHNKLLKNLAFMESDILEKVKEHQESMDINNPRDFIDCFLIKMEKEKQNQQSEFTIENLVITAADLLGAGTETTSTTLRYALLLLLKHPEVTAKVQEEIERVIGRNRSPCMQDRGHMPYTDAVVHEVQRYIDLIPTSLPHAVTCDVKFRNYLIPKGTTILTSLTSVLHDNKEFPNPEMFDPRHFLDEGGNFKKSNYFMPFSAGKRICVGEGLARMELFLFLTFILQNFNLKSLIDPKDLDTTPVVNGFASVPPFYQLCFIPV
Sequence of Cytochrome P450 1A2 (Homo sapiens) (P05177 whole entry, looked up): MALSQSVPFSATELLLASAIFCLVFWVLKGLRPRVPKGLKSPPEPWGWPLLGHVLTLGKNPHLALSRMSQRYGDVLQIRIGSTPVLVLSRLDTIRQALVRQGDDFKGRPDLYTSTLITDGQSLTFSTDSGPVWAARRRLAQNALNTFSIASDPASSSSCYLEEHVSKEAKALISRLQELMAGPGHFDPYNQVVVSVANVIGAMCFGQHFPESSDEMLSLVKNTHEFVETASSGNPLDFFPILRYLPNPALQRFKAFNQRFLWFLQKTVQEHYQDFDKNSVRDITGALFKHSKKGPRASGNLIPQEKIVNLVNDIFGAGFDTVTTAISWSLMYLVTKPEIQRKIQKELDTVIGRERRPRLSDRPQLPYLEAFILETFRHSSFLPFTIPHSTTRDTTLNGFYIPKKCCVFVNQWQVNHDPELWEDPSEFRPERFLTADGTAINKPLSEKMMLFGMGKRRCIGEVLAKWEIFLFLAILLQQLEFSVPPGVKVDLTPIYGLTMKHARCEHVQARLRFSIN
Sequence of Cytochrome P450 2C9 (Homo sapiens) (P11712 whole entry, looked up): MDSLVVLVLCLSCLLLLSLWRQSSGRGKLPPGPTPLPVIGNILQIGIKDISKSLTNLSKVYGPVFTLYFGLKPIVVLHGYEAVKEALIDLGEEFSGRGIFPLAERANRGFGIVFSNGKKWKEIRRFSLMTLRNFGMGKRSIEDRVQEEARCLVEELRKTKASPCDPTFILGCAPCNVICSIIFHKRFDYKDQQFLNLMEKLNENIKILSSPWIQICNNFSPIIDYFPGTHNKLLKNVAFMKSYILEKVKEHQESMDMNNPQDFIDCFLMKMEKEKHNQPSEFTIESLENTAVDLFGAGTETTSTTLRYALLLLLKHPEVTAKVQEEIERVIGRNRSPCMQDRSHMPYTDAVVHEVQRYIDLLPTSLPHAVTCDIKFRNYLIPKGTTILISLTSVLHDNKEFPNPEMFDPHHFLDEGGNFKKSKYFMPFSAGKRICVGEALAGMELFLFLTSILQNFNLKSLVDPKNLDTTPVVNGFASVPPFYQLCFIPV

Row | SMILES | Potency [1] | Potency [2] | Potency [3] | Potency [4] | activity change, negative = inhibition [3] | activity change, negative = inhibition [4] | Potency [5]
1 | CCCC(C)c1ccccc1O (configuration not stated) | inactive | 35.6 µM (active) | inactive | inactive | – | – | –
2 | C[C@@H](NCCCc1cccc(C(F)(F)F)c1)c1cccc2ccccc12 | 8.71 µM (active) | inactive | 10.7 µM (active) | – | – | – | –
3 | CNC(=O)c1ccccc1 | inactive | inactive | inactive | inactive | – | – | –
4 | Cc1oc(-c2ccccc2)nc1CCC(=O)c1ccc(CC2SC(=O)NC2=O)cc1 (configuration not stated) | 11 µM (active) | 7.76 µM (active) | inactive | – | – | – | –
5 | O=c1cc(-c2ccc(O)cc2)oc2cc(O)cc(O)c12 | 32.1 µM (active) and 39.9 µM (active) | 36.1 µM (active) and 39.9 µM (active) | inactive | – | – | – | –
6 | O=C(OC[C@H]1O[C@@H](OC(=O)c2cc(O)c(O)c(OC(=O)c3cc(O)c(O)c(O)c3)c2)[C@H](OC(=O)c2cc(O)c(O)c(OC(=O)c3cc(O)c(O)c(O)c3)c2)[C@@H](OC(=O)c2cc(O)c(O)c(OC(=O)c3cc(O)c(O)c(O)c3)c2)[C@@H]1OC(=O)c1cc(O)c(O)c(OC(=O)c2cc(O)c(O)c(O)c2)c1)c1cc(O)c(O)c(OC(=O)c2cc(O)c(O)c(O)c2)c1 | inactive | 21.5 µM (active) | – | – | 1.88% [at 15.8 µM] (inactive) | -11% [at 23.6 µM] (inactive) | –
7 | CCCCCCCC[N+](CCCCCCCC)(CCCCCCCC)CCCCCCCC | 22.4 µM (active) | 35.5 µM (active) | – | 1.59 µM (active) | – | – | 70.9 µM (active)
8 | Cc1cccc(S(=O)(=O)O)c1C | inactive | inactive | – | inactive | – | – | inactive
9 | CCCCCCOC(=O)c1ccc(O)cc1 | 11.3 µM (active) and 20 µM (active) | 35.6 µM (active) and 39.9 µM (active) | – | 79.8 µM (active) and inactive | – | – | 11.3 µM (active) and 8.94 µM (active)
10 | C=CC(=O)OCC(CO)(COCC(COC(=O)C=C)(COC(=O)C=C)COC(=O)C=C)COC(=O)C=C | 7.87 µM (active) | 7.02 µM (active) | – | 0.395 µM (active) | – | – | inactive
11 | CC/C(=C(\c1ccc(O)cc1)c1ccc(OCCN(C)C)cc1)c1ccccc1 | 44.9 µM (active) | 71.2 µM (active) | – | 12.7 µM (active) | – | – | inactive
12 | CC(C)(C)C1CCC(CC2=C(O)c3ccccc3C(=O)C2=O)CC1 (configuration not stated) | inactive | 1.95 µM (active) | – | inactive | – | – | inactive
13 | Cc1c(C)c2c(c(C)c1OC(=O)CCC(=O)O)CC[C@@](C)(CCC[C@H](C)CCC[C@H](C)CCCC(C)C)O2 | inactive | inactive | inactive | – | – | – | –
14 | c1cc(C(c2ccc(OCC3CO3)cc2)c2ccc(OCC3CO3)cc2)ccc1OCC1CO1 (configuration not stated) | 56.4 µM (active) | 20 µM (active) | – | 7.96 µM (active) | – | – | inactive
